Reference: PubChem BioAssay
Values without a mark were called inactive. For part of these data: Entries with a potency or affinity are not part of this list. The source made the active and inactive calls. Unless noted, the rule behind the calls is not given here.

What was measured:
[1] = antimalarial activity against Dd2 strain (AID 2302;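 active = growth inhibition above 50% at the single 2 µM test dose, taken to imply half-maximal potency below 2 µM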;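 note: 0% = DMSO untreated growth and 100% = chloroquine plus artemisinin killed control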); settings: P. falciparum Dd2 in RBCs, LDH growth readout, 72 h; at 2 µM; active compounds read high
[2] = HepG2 cytotoxicity, primary screen, cytotoxicity control for P. falciparum antimalarial project, cell-based, ATP luminescence (AID 2303;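 active = inhibition above 50%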;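 note: 0% = DMSO wells and 100% = digitonin-killed cells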); settings: HepG2 viability, 24-48 h, at 10 µM, active compounds read high
[3] = biological target: L-lactate dehydrogenase (Plasmodium falciparum (isolate CDC / Honduras)) (UniProt Q27743); assay: PfLDH activity inhibition – cell lysate, 3D7 strain, counter-screen for P. falciparum growth inhibition project (AID 2304);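 note: 0% = vehicle and 100% = reference inhibitor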; settings: P. falciparum 3D7 crude extract, LDH APAD/NBT absorbance; at 2 µM; active compounds read high
[4] = inhibition of 3D7 malaria parasite growth – strain 3D7 (AID 2306);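 note: 0% = DMSO wells and 100% = chloroquine plus artemisinin control wells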; settings: P. falciparum 3D7 erythrocytic growth, LDH absorbance, 72 h; at 2 µM; active compounds read high
[5] = biological target: Calcium-dependent protein kinase 1 (Plasmodium falciparum (isolate 3D7)) (UniProt P62344); assay: PfCDPK1 kinase inhibitors, biochemical, TCAMS library (AID 1159585; cut-off not given, nearly all actives have IC50 up to about 0.98 µM;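 note: inhibitors leave more ATP so luminescence rises with inhibition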); settings: recombinant PfCDPK1, Kinase-Glo ATP depletion luminescence
[6] = biological target: Plasmodium falciparum protein kinase 6 (PK6, PF3D7_1337100) (UniProt Q8IDW1); assay: PfPK6 kinase inhibitors, biochemical, TCAMS library (AID 1159586); settings: recombinant PfPK6, Kinase-Glo ATP depletion luminescence
[7] = biological target: Protein kinase 7 (PK7), Plasmodium falciparum 3D7 (PF3D7_0213400) (UniProt Q7YTF7); assay: inhibition of Plasmodium PK7 catalytic activity – biochemical, TCAMS antimalarial set, Kinase-Glo luminescence (AID 1159587); settings: recombinant PfPK7, Kinase-Glo ATP depletion luminescence
[8] = biological target: Calcium-dependent protein kinase 4 (Plasmodium falciparum (isolate 3D7)) (UniProt Q8IBS5); assay: PfCDPK4 kinase inhibitors, biochemical, TCAMS library (AID 1159588; cut-off not given, nearly all actives have IC50 up to about 0.91 µM); settings: recombinant PfCDPK4, Kinase-Glo ATP depletion luminescence
Chain of Calcium-dependent protein kinase 4 (Plasmodium falciparum (isolate 3D7)) (Q8IBS5 whole entry, looked up): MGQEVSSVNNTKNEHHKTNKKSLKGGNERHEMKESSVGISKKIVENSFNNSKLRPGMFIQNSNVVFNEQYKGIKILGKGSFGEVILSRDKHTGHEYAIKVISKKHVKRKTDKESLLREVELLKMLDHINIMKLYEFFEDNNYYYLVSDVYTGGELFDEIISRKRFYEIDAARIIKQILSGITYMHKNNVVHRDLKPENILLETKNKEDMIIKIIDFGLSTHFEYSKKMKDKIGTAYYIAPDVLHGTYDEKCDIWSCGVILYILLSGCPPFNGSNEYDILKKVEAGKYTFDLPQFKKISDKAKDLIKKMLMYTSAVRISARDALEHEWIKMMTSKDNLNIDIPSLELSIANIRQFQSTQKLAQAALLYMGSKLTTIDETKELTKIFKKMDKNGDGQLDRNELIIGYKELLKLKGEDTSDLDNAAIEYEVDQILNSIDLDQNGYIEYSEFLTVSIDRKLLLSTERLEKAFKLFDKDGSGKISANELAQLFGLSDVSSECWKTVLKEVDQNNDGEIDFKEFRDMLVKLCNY

Chain of Plasmodium falciparum protein kinase 6 (PK6, PF3D7_1337100) (Q8IDW1 1-305): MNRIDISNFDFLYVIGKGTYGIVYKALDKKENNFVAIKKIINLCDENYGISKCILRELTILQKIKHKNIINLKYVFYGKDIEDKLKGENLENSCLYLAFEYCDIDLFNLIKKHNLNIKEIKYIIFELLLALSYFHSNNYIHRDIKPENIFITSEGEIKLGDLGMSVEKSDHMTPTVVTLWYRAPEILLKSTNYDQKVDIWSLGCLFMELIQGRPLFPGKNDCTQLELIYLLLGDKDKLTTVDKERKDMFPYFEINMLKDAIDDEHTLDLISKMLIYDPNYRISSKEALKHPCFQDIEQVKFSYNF
Chain of L-lactate dehydrogenase (Plasmodium falciparum (isolate CDC / Honduras)) (Q27743 whole entry, looked up): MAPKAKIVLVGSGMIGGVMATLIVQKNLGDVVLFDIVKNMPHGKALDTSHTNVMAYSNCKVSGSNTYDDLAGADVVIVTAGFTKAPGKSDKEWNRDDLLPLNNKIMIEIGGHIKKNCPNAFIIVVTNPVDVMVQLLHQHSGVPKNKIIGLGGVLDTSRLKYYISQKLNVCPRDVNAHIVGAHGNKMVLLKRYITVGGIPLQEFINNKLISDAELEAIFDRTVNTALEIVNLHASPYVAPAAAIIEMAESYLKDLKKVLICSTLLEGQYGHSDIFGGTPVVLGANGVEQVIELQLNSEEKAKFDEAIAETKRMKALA
Chain of Protein kinase 7 (PK7), Plasmodium falciparum 3D7 (PF3D7_0213400) (Q7YTF7 1-343): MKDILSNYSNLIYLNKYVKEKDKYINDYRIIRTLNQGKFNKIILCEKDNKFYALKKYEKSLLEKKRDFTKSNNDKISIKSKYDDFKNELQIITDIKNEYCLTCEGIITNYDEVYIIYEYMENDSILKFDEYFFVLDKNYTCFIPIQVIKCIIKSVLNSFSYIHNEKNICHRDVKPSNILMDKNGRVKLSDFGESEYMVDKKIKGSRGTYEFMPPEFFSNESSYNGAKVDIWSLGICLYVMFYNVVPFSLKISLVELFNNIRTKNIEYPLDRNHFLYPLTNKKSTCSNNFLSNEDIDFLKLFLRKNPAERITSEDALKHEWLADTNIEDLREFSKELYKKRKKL
Chain of Calcium-dependent protein kinase 1 (Plasmodium falciparum (isolate 3D7)) (P62344 whole entry, looked up): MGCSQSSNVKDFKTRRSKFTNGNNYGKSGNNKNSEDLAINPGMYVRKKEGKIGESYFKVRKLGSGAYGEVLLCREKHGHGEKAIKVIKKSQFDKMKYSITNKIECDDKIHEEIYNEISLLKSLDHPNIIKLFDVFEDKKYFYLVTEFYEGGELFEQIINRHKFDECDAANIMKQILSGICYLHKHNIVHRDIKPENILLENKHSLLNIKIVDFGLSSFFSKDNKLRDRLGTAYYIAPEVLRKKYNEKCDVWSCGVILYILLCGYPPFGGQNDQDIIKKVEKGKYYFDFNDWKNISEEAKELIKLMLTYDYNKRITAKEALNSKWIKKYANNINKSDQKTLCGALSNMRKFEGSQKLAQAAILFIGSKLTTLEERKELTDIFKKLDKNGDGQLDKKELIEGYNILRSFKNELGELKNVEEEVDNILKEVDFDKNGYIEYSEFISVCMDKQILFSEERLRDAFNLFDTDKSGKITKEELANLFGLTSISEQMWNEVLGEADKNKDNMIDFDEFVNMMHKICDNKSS

SMILES | growth inhibition [1] | inhibition [2] | inhibition [3] | growth inhibition [4] | outcome [5] | outcome [6] | outcome [7] | outcome [8]
O=C(Nc1cccc(CN2CCCN(Cc3ccsc3)CC2)c1)c1ccc(-c2ccccc2)cc1 | 11% | 30% | -4% | 90% (active) | inactive | inactive | inactive | inactive
O=C(Nc1ccccc1)N(Cc1ccc(-c2ccc(CNC3CCCC3)cc2)cc1)C1CCN(Cc2ccccc2)CC1 | 61% (active) | 34% | -5% | 100% (active) | inactive | inactive | inactive | inactive
O=S(=O)(NC1CCN(c2ccnc3cc(Cl)ccc23)C1)c1ccc(C(F)(F)F)cc1 (configuration not stated) | 98% (active) | 20% | 2% | 100% (active) | inactive | inactive | inactive | inactive
CCn1cnc2c(N3CCCS3(=O)=O)cc(C(=O)N[C@@H](Cc3ccccc3)[C@H](O)CNC(C)(C)c3cccc(C(F)(F)F)c3)cc21 | 97% (active) | 9% | -1% | 99% (active) | inactive | inactive | inactive | inactive
CC(C)NCc1ccc(OCc2cccc(COc3ccc(CNC(C)C)cc3I)c2)c(I)c1 | 92% (active) | 100% (active) | 6% | 101% (active) | inactive | inactive | inactive | inactive
O=C(Nc1ccc(OC2CCN(Cc3ccccc3)C2)c(Cl)c1)c1ccc(F)cc1 (configuration not stated) | 87% (active) | 7% | 7% | 90% (active) | inactive | inactive | inactive | inactive
CC(C)Oc1ccc(CCCON2C(N)=NC(N)=NC2(C)C)cc1 | 94% (active) | 66% (active) | 0% | 96% (active) | inactive | inactive | inactive | inactive
CC(C)COc1ccc(Cl)cc1Cc1nc(-c2nc3ccc(CN(C)C)cc3[nH]2)co1 | 87% (active) | 14% | 5% | 97% (active) | inactive | inactive | inactive | inactive
Cc1ccc(F)c(OCC2CCCN(c3ccc(C(=O)NC4CC4)cn3)C2)c1 (configuration not stated) | 94% (active) | 3% | -3% | 96% (active) | inactive | inactive | inactive | inactive
O=C(/C=C/c1ccc(Cl)c(Cl)c1)NCCCCCCN1CCN(C(=O)Nc2ccc(Cl)c(Cl)c2)CC1 | 0% | 23% | -1% | 88% (active) | inactive | inactive | inactive | inactive
CN(CCS(C)(=O)=O)Cc1ccc(-c2ccc3ncnc(Nc4ccc(OCc5cccc(F)c5)c(Cl)c4)c3c2)o1 | 65% (active) | 25% | -1% | 101% (active) | inactive | inactive | inactive | inactive
CN(C)CCC1CCN(CCS(=O)(=O)c2cccc(Nc3ccc(-c4ccsc4)cn3)c2)CC1 | 6% | 49% | 0% | 97% (active) | inactive | inactive | inactive | inactive
COc1ccc2nccc([C@@H](O)CN3CCC(NC(=O)c4ccc(Cl)c(Cl)c4)CC3)c2c1 | 57% (active) | 21% | -5% | 96% (active) | inactive | inactive | inactive | inactive
CC1CCC(NCc2ccc3c(CNC4CCC(C)CC4)c(O)ccc3c2O)CC1 (configuration not stated) | 99% (active) | 4% | -2% | 101% (active) | inactive | inactive | inactive | inactive
O=S(=O)(Nc1cc2c(cc1O)CCN(C1CCC1)CC2)c1ccc(Oc2ccc(F)cc2)cc1 | 52% (active) | 20% | 0% | 99% (active) | inactive | inactive | inactive | inactive
O=C(CCc1cnc[nH]1)Nc1cccc(-c2ccc(-c3nc4ccc(F)cc4[nH]3)s2)c1 | 69% (active) | 17% | -3% | 101% (active) | inactive | inactive | inactive | inactive
CCN(CC)CCN(Cc1ccc(-c2ccc(C(F)(F)F)cc2)cc1)C(=O)Cn1c(CCc2cccc(F)c2F)nc(=O)c2ccc(F)cc21 | 41% | 14% | 3% | 98% (active) | inactive | inactive | inactive | inactive
Oc1c(CN2CCCC(C(F)(F)F)C2)cc(Cl)c2ccccc12 (configuration not stated) | 53% (active) | 23% | 4% | 94% (active) | inactive | inactive | inactive | inactive
Cc1cc2[nH]c(-c3ccc(C(=O)NCCCN4CCN(c5cccc(Cl)c5)CC4)s3)nc2cc1Cl | 93% (active) | 7% | -1% | 100% (active) | inactive | inactive | inactive | inactive
O=C(NC1CCN(CCC[C@]2(c3ccc(Cl)c(Cl)c3)CCCN(C(=O)c3ccccc3)C2)CC1)c1ccc(Cl)cc1 | 4% | 56% (active) | -1% | 95% (active) | inactive | inactive | inactive | inactive

SMILES | growth inhibition [1] | inhibition [2] | inhibition [3] | growth inhibition [4] | outcome [5] | outcome [6] | outcome [7] | outcome [8]
CCc1ccc(CN2CCC(CNC(=O)c3cc(-c4ccccc4F)cs3)C2)cc1 (configuration not stated) | 3% | 29% | -2% | 100% (active) | inactive | inactive | inactive | inactive
Cc1cccc2[nH]c(-c3ccc(-c4cccc(CNCC5CCCO5)c4)s3)nc12 (configuration not stated) | 11% | 26% | -8% | 93% (active) | inactive | inactive | inactive | inactive
O=C(Cn1c(CCc2cccc(F)c2F)cc(=O)c2cccnc21)N(CCN1CCCC1)Cc1ccc(-c2ccc(C(F)(F)F)cc2)cc1 | 64% (active) | 48% | -3% | 99% (active) | inactive | inactive | inactive | inactive
CNC(=O)Cc1ccc(C(=O)Nc2cccc(-c3cccc(-c4nc5c(C)cccc5[nH]4)c3)c2)cc1 | 53% (active) | 15% | 0% | 96% (active) | inactive | inactive | inactive | inactive
CC1CCCCN1Cc1cccc(-c2c[nH]c3nc(NC4CCCC4)ncc23)c1 (configuration not stated) | 14% | -1% | -2% | 93% (active) | inactive | inactive | inactive | inactive
Cc1cc(N[C@@H](CC(C)C)C(=O)NCCOc2ccccc2)nc(Nc2ccccc2)n1 | 9% | 9% | -2% | 93% (active) | inactive | inactive | inactive | inactive
COc1ccc2nc(-c3ccc(C(=O)NCCCN4CCN(c5cc(Cl)ccc5OC)CC4)cc3OC)[nH]c2c1 | 24% | -5% | 1% | 101% (active) | inactive | inactive | inactive | inactive
CC(C)c1ccc(NC(=O)N[C@H]2CCN(CCCCCNC(=O)/C=C/c3ccc(Cl)c(Cl)c3)C2)cc1 | 14% | 56% (active) | 7% | 100% (active) | inactive | inactive | inactive | inactive
O=C1COC2(CN1C1CCN(Cc3ccc(O)cc3Cl)C1)c1ccccc1-c1ccccc12 (configuration not stated) | 70% (active) | 10% | -1% | 82% (active) | inactive | inactive | inactive | inactive
COc1ccc(CN2CCCC(C(=O)c3ccc(C(F)(F)F)cc3)C2)c(O)c1 (configuration not stated) | 88% (active) | -2% | -3% | 98% (active) | inactive | inactive | inactive | inactive
CN1CCN(c2ccnc3ccc(NC(=O)Nc4ccccc4Br)cc23)CC1 | 95% (active) | 4% | -3% | 100% (active) | inactive | inactive | inactive | inactive
COc1ccc(CCn2c(=N)c(C(=O)NC3CCCC3)cc3c(=O)n4ccccc4nc32)cc1 | 34% | 11% | 1% | 99% (active) | inactive | inactive | inactive | inactive
COC(=O)c1ccc2[nH]cc(C3CCN(CCC4CCN(C(=O)/C=C/c5ccc(Cl)c(Cl)c5)CC4)CC3)c2c1 | 59% (active) | 24% | 1% | 97% (active) | inactive | inactive | inactive | inactive
c1cc(-c2ccc(CN3CCN(c4ccncc4)CC3)cc2)cc(-c2nc3ccccc3[nH]2)c1 | 100% (active) | 61% (active) | -2% | 101% (active) | inactive | inactive | inactive | inactive
Cc1cc(NCCC(=O)Nc2ccccc2)nc(NCCc2ccccc2)n1 | 8% | -8% | -3% | 99% (active) | inactive | inactive | inactive | inactive
COc1ccc2nccc([C@@H](O)CN3CCC(NC(=O)/C=C/c4cc([N+](=O)[O-])ccc4OC)CC3)c2c1 | 76% (active) | 12% | -1% | 99% (active) | inactive | inactive | inactive | inactive
CN1CCN(c2cc(NC(=O)c3ccc(-c4ccc(C#N)cc4)cc3)ccc2Cl)CC1 | 94% (active) | 29% | -5% | 101% (active) | inactive | inactive | inactive | inactive
C[C@@H]1CN(c2cnn(C/C=C/c3ccc(NC(=O)c4ccc(Cl)cc4)cc3)c(=O)c2Cl)C[C@H](C)N1 | 82% (active) | 25% | -2% | 88% (active) | inactive | inactive | inactive | inactive
CCCCCCCOc1ccc(NC(=O)Nc2ccc(Cn3ncc(N4CCCNCC4)c(Cl)c3=O)cc2)cc1 | 28% | 60% (active) | 2% | 87% (active) | inactive | inactive | inactive | inactive
